We go through 11 compounds from ChEMBL document CHEMBL3988442, “University of Dundee, Small-Polar-MMV Screening Library” (2021).

Set-up in all cases: scale not given: direction of the effect not stated beside the values
In assay [1] the target is Protein translocase subunit SecA (Escherichia coli (strain K12)) (UniProt P10408). Put plainly: Assay to Identify E. coli SecA ATPase Inhibitors. The format is functional. Particulars: 30 µM.
Assay [2] concerns the target T1, Ubiquitin-activating enzyme e1, putative (Leishmania donovani (strain BPK282A1)) (UniProt E9BSI1).
T1 sequence (whole entry): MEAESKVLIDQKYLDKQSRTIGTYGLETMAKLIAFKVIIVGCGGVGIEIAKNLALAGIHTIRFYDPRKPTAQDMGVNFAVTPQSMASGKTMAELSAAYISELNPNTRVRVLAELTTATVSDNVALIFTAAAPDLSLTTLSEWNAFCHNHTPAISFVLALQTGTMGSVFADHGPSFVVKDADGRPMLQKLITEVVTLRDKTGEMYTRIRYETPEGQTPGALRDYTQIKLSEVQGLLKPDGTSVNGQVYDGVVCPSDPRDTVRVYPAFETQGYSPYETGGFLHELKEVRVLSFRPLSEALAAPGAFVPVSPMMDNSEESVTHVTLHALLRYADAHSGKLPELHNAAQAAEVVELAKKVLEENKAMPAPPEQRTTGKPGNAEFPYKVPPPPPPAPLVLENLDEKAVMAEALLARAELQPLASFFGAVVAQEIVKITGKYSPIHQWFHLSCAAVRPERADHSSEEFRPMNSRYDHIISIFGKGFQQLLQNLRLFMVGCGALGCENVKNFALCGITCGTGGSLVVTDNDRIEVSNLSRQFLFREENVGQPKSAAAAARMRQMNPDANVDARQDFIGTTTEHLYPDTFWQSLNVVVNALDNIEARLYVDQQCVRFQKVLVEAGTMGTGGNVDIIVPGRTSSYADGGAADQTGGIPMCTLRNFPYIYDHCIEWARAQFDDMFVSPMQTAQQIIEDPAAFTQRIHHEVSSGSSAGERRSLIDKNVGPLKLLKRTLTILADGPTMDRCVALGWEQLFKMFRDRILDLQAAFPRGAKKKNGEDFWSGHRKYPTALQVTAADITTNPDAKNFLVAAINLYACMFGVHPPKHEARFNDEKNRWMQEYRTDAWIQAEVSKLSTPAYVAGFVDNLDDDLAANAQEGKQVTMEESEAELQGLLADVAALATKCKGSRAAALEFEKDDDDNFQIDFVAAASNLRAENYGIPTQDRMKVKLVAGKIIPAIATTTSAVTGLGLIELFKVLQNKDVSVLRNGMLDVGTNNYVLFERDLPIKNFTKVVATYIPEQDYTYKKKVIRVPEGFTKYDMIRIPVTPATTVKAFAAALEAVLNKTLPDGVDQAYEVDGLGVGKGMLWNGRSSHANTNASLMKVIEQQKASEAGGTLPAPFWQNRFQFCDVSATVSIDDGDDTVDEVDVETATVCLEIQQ
Put plainly: Leishmania donovani Ubiquitin Activating Enzyme (LdE1). It is filed as functional. The conditions noted are these: 30 µM.

Assay [3] addresses AMP-activated protein kinase, AMPK (Homo sapiens) (UniProt P54646+O43741+P54619+Q9UGJ0+Q9Y478+Q13131+Q9UGI9). Put plainly: AMP-dependent Kinase enzyme assay. An in vitro enzyme assay that detects ADP turnover that is directly proportional to AMPK activity. This uses naive AMPK that is activated during the assay with MK-8722. The format is functional. Particulars: 30 µM.
In assay [4] the target is Sialic acid-binding Ig-like lectin 9 (Homo sapiens) (UniProt Q9Y336). Kind of assay: Hs-Siglec9 ALPHAscreen SOP 20170721. Particulars: 10 µM. On the technique in general: Alpha assays give light when donor and acceptor beads are brought close together.
Sequence of Sialic acid-binding Ig-like lectin 9 (Homo sapiens) (Q9Y336 whole entry): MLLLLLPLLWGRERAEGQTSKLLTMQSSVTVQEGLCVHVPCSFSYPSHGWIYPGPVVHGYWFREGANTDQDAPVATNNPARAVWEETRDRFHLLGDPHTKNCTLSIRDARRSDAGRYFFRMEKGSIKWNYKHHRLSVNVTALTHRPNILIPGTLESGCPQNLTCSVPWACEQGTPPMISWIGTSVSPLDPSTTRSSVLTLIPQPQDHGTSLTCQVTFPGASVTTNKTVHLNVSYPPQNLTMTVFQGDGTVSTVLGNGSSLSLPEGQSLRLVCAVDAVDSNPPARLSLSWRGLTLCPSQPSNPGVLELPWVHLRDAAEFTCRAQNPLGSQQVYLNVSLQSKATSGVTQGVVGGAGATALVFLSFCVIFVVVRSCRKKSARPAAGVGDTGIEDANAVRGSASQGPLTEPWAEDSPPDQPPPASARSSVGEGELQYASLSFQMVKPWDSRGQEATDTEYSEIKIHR
In the next assay the test system is Trypanosoma cruzi. Put plainly: Trypanosoma cruzi phosphomannomutase and mannose-1-phosphate guanylyltransferase assay. The format is functional. Particulars: 10 µM.
Assay [5] has as its target T2, Arginase-2, mitochondrial (Homo sapiens) (UniProt P78540).
T2 sequence (whole entry): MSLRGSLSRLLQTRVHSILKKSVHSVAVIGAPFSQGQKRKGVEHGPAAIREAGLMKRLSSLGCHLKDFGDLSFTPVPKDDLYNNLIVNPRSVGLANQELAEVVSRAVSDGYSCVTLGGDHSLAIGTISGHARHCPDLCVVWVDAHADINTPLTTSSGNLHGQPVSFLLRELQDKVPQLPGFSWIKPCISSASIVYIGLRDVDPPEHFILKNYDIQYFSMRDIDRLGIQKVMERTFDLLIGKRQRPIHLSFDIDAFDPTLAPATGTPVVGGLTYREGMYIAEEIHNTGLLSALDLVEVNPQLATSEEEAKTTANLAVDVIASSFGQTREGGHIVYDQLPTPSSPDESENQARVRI
Kind of assay: in vitro enzyme assay to detect the production of urea directly proportional to the activity of Arginase II. Also: in the data most compounds retested in dose-response had high values. It is filed as functional. Particulars: 33.3 µM.

For assay [6], the target named is T3, Proteasome subunit beta (Trypanosoma cruzi) (UniProt O96673).
T3 sequence (whole entry): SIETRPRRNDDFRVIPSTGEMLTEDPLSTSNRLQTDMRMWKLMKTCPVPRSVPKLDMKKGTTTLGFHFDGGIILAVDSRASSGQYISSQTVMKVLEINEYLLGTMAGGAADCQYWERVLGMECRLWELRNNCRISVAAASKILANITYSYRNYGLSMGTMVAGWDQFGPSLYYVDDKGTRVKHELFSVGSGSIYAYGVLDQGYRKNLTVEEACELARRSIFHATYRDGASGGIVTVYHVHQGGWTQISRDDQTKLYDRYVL
Put plainly: Trypanosoma cruzi proteasome chymotrypsin-like activity (TcProtChymo) assay. Also: in the data most compounds retested in dose-response had high values. It is filed as functional. Particulars: 9.37 µM.

A further assay is filed under the species Homo sapiens. Put plainly: To identify inhibition of the IFN signalling (Jak-Stat) pathway via expression of an eGFP reporter gene under the control of an IFN-stimulated response element (ISRE) containing MxA promoter. The format is functional. Particulars: 30 µM.
The target of assay [7] is T4, Tyrosyl-tRNA synthetase, putative (Trypanosoma cruzi (strain CL Brener)) (UniProt Q4DSP6).
T4 sequence (whole entry): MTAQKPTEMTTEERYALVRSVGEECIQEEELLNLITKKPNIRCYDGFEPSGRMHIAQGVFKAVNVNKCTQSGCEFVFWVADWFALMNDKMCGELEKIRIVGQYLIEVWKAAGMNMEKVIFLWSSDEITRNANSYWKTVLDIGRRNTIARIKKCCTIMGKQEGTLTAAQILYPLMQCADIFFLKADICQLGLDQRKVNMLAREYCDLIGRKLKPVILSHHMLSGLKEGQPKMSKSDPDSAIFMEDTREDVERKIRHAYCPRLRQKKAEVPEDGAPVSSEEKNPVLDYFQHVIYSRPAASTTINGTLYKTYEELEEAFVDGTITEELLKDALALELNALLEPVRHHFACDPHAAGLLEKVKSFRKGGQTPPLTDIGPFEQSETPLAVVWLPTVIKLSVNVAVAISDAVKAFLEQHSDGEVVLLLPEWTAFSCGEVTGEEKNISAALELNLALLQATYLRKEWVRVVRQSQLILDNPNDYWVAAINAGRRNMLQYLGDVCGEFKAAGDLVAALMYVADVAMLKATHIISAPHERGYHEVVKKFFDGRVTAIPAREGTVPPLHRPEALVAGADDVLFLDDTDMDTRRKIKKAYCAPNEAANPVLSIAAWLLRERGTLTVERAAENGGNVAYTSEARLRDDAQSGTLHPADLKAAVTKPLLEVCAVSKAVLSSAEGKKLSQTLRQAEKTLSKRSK
Put plainly: Trypanosoma cruzi tyrosyl tRNA synthetase (TcYRS) _High Tyrosine SOP. Also: in the data most compounds retested in dose-response had high values. It is filed as functional. The conditions noted are these: 30 µM.

Assay [8] deals with T4, Tyrosyl-tRNA synthetase, putative (Trypanosoma cruzi (strain CL Brener)). Kind of assay: Trypanosoma cruzi tyrosyl tRNA synthetase (TcYRS) SOP. The format is functional. The conditions noted are these: 30 µM.
The target of assay [9] is Chromo domain-containing protein 1 (Saccharomyces cerevisiae (strain ATCC 204508 / S288c) (Baker's yeast)) (UniProt P32657). Put plainly: ScCHD-1 Enzyme Inhibition Assay. Also: in the data most compounds retested in dose-response had high values. The conditions noted are these: 30 µM. It is filed as functional.
Sequence of Chromo domain-containing protein 1 (Saccharomyces cerevisiae (strain ATCC 204508 / S288c) (Baker's yeast)) (P32657 whole entry, the tested form may be a part): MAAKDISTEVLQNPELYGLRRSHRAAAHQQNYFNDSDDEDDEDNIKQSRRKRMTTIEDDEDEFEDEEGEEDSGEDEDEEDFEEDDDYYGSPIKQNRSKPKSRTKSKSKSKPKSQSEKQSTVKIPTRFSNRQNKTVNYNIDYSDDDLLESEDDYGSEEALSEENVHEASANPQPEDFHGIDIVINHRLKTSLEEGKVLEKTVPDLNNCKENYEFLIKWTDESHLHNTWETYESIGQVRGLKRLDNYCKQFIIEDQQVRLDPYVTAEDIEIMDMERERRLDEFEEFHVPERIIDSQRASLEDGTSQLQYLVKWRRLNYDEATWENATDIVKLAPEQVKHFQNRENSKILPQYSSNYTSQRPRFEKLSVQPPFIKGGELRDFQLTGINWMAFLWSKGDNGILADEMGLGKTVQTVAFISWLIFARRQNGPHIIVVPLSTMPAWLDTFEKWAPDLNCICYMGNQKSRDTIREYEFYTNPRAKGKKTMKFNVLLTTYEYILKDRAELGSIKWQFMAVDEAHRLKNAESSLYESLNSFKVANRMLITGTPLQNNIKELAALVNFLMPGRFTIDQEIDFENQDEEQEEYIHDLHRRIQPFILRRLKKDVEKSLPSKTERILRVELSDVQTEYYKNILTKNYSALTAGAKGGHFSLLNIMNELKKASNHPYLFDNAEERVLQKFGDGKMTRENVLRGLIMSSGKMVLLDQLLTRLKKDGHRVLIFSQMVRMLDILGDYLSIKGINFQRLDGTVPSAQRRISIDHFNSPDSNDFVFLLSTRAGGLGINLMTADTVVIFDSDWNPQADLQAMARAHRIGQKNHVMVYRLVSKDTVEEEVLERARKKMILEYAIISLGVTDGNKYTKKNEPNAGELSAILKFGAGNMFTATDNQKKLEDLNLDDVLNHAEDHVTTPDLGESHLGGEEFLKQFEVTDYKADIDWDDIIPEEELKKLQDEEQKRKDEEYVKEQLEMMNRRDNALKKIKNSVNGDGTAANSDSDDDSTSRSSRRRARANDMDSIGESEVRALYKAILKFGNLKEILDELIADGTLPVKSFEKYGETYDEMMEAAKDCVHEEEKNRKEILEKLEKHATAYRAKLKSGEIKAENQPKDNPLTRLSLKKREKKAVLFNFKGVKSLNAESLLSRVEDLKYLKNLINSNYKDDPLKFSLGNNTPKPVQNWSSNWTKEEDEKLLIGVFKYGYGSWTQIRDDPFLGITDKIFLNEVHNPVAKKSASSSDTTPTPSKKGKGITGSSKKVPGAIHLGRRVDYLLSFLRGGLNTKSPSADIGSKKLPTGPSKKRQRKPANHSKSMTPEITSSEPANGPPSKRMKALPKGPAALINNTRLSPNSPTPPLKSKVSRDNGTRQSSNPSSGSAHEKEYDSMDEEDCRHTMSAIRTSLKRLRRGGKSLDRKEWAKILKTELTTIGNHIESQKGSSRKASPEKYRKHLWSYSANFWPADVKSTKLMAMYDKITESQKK

For some of these results: Measured potencies and affinities stand elsewhere.

Sequence of Protein translocase subunit SecA (Escherichia coli (strain K12)) (P10408 whole entry): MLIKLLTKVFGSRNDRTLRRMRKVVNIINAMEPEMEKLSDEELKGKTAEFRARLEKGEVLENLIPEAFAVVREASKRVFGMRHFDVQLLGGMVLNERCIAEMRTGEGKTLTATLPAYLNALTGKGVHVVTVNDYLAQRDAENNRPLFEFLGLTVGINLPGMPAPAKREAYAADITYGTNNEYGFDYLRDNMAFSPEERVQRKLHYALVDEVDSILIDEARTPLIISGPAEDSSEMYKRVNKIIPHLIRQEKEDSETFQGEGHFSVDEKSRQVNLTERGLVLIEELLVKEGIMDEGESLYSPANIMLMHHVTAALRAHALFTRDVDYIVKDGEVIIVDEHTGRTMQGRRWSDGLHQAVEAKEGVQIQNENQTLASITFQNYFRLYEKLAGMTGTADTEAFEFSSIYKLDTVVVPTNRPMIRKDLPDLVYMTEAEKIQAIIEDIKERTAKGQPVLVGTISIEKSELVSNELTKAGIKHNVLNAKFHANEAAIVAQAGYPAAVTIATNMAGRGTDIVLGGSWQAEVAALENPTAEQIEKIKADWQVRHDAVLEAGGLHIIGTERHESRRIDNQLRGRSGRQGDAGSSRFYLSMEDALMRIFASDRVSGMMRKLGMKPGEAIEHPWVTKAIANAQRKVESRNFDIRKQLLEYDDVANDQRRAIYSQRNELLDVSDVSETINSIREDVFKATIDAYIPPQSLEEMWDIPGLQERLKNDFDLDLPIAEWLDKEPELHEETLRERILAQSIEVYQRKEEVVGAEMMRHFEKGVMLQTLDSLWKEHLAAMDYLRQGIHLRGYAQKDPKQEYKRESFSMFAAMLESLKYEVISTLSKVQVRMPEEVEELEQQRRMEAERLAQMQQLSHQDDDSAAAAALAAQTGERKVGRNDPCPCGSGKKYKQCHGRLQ

`C=C(Cl)CN1CCC(C(=O)c2cc(F)ccc2F)CC1`: the Percent Effect was -2.54% in [1]; -13.2% in assay [2]; 5.79% in assay [3]; -1.3% in [4]; 4.32% in the assay on Trypanosoma cruzi; -0.766% in [5]. Also, the Percent Effect was -1.67% in [6]; 5.08% in the assay listed under Homo sapiens; 0.49% in assay [7]; 4.88% in assay [8]; 6.62% in assay [9].
Turning to `COCCc1noc(CN(C)C2CCCN(c3ccc(C)nn3)C2)n1` (stereo unspecified), the Percent Effect in assay [1] is -2.39%; in assay [2] it was 2.67%; in assay [3], -6.26%; in assay [4], 0.801%; with Trypanosoma cruzi, 3.41%; in assay [5], 1.56%. Also, the Percent Effect in assay [6] is 11.9%; in the assay listed under Homo sapiens, -8.02%; in assay [7], 4.92%; in [8], 6.17%; in assay [9], -2.05%.
For the compound `O=C(c1cc(COc2ccc3c(c2)OCO3)[nH]n1)N1CCCC1`, the Percent Effect in [1] was -4.35%; in assay [2], -5.48%; in [3], 4.54%; in [4], 2.19%; in the assay on Trypanosoma cruzi it was -5.56%; in assay [5], 4.39%. For the same compound, the Percent Effect in assay [6] is 21.7%; in the assay filed under Homo sapiens it was 14.2%; in [7] it was 3.12%; in [8], 6.17%; in assay [9] it was -1.77%.
`FC(F)(F)COCCN1CCCC(c2noc(C3CC3)n2)C1` (stereo unspecified): the Percent Effect is -2.95% in assay [1]; 5.33% in assay [2]; -7.13% in [3]; 6.38% in assay [4]; 7.3% with Trypanosoma cruzi; -0.521% in assay [5]. For the same compound, the Percent Effect in assay [6] was 16.7%; in the assay filed under Homo sapiens it was 16.5%; in [7], 3.83%; in assay [8], 11.1%; in [9], 101%.
Consider `O=S(=O)(N1CCCCC1)N1CCc2nc(C3CCNCC3)ncc2C1`, for which the Percent Effect in [1] was -2.16%; in assay [2] it was -4.05%; in assay [3], 0.892%; in assay [4] it was 4.08%; in the assay on Trypanosoma cruzi, -1.78%; in assay [5], -3.94%. The Percent Effect in assay [6] is 12.8%; in the assay listed under Homo sapiens, 5.01%; in [7], 3.23%; in assay [8] it was 1.3%; in [9], -20.6%.
Regarding `Cc1cc(CN2CCc3nn(C)c(=O)cc3C2)on1`, the Percent Effect in [1] was -2.46%; in [2] it was 12.5%; in assay [3], -228%; in assay [4] it was -1.88%; with Trypanosoma cruzi, -0.0972%; in assay [5], 4.86%. Further, the Percent Effect is 6.84% in [6]; -5.36% in the assay listed under Homo sapiens; -3.16% in [7]; -7.69% in assay [8]; -2.45% in assay [9].
Regarding `COc1ccccc1CC(=O)NS(=O)(=O)c1cncc(Br)c1`, the Percent Effect in assay [1] was -4.15%; in assay [2], 2.6%; in [3] it was 4.69%; in assay [4], -5.24%; in the assay on Trypanosoma cruzi, -1.87%; in assay [5] it was 2.13%. The Percent Effect in assay [6] is 1.35%; in the assay filed under Homo sapiens, 21.7%; in [7], -4.85%; in assay [8], -4.88%; in assay [9], -7.14%.
As to `CCN1CCC(c2nc3ccc(NC(C)C)cn3n2)CC1`, the Percent Effect in assay [1] was -3.94%; in assay [2], -2.7%; in assay [3], -138%; in assay [4] it was -3.17%; in the assay with Trypanosoma cruzi, 7.62%; in [5], -1.25%. Further, the Percent Effect is 4.48% in assay [6]; -12.5% in the assay listed under Homo sapiens; 5.94% in assay [7]; 11% in assay [8]; 0.337% in assay [9].
On to `COc1cc(CNC2CCc3nc(C)nn3C2)cc2c1OCCO2` (stereo unspecified), for which the Percent Effect in [1] is -2.1%; in [2] it was 7.89%; in assay [3], -9.24%; in assay [4], 6.01%; in the assay on Trypanosoma cruzi, 5.51%; in assay [5] it was 5.04%. Besides, the Percent Effect in [6] is 2.62%; in the assay filed under Homo sapiens it was -11.3%; in assay [7], 2.46%; in assay [8] it was 11.1%; in assay [9], -1.5%.
Regarding `CCn1nc(C)c2nc(C(C)C)nc(N3CCCCC3)c21`, the Percent Effect in assay [1] is -3.55%; in assay [2] it was 2.6%; in assay [3] it was 1.61%; in [4], 3.47%; in the assay on Trypanosoma cruzi, -5.8%; in [5], -9.65%. Besides, the Percent Effect is 1.5% in assay [6]; 5.04% in the assay filed under Homo sapiens; 3.23% in assay [7]; 6.17% in assay [8]; -0.27% in [9].
Consider `Cc1nnc(Nc2cccc(C3CCN(CCO)CC3)n2)s1`, for which the Percent Effect is -1.13% in assay [1]; 13.3% in [2]; 4.79% in [3]; -2.96% in assay [4]; 1.38% with Trypanosoma cruzi; 1.63% in assay [5]. In addition, the Percent Effect in assay [6] is 4.85%; in the assay listed under Homo sapiens, 11.5%; in assay [7] it was 6.38%; in [8], 14.1%; in [9], -3.37%.
